Source: PubChem BioAssay
HIF activator = HIF pathway transcriptional activation; 300,000 compounds, 0.32% hits; U2OS HRE-luciferase reporter, luminescence; normalized: DMSO 0%, desferrioxamine 100%; AID 1910; activation, % at 7.5 µM (by protocol);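 active = mean activation of at least 10% of the iron chelator positive control signal, with at least half of replicates also reaching 10%; inconclusive = mean and replicate majority disagree about reaching 10%; inactive = mean and most replicates under 10%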
aSyn 5UTR inh = MLPCN primary screen, SNCA 5' untranslated region; AID 1813; 300,000 compounds, 0.82% hits; alpha-synuclein 5'UTR reporter, inhibitor activity; inhibition, % (tested at 7.5 µM); in the data active = inhibition above about 60%; inconclusive = no clear call, values can overlap the other calls;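 note: H4 neuroglioblastoma cells stably carrying SNCA 5'UTR luciferase fusion; 0% = DMSO wells and 100% = positive control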
KLF5 inhibitor = suppresses KLF5 promoter-driven expression; DLD-1 KLF5 promoter-luciferase reporter, luminescence; inhibition, % at 5 µM; 290,000 compounds, 0.23% hits; AID 1700;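 active = inhibition above a per-plate limit of that plate's mean compound inhibition plus 3 SD, cut at about 60% in these data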;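 note: 0% = DMSO wells and 100% = LY294002 at 200 µM; higher means less KLF5 promoter-driven luciferase light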
Platelet DG rel = modulates dense granule release in human platelets | human platelet-rich plasma, SFLLRN dense granule ATP release, luminescence | inhibition, %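 (compounds screened at 7.5 µM in platelet-rich plasma)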 | 300,000 compounds, 0.22% hits | AID 1663;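 active = mean replicate score, as percent of positive control, at or above 50; inconclusive = mean below 50 but at least one replicate at or above 50; inactive = mean and every replicate below 50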
Wee1 degr inh = blocks degradation of human Wee1 kinase. P30291. HeLa Luc-Wee1K328M stability, luciferase luminescence; 100% = proteasome inhibitor MG132 effect. reporter increase, % at 5 µM. 220,000 compounds, 1.2% hits. AID 1321;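 active = activation above the mean of all tested compounds plus 3 SD, set per screening run, cut at about 8.8% in these data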;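 note: cells exposed to compound for 20 h before luminescence read; 0% = DMSO alone and 100% = MG132 at 30 µM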
Target sequence (P30291 whole entry K328M): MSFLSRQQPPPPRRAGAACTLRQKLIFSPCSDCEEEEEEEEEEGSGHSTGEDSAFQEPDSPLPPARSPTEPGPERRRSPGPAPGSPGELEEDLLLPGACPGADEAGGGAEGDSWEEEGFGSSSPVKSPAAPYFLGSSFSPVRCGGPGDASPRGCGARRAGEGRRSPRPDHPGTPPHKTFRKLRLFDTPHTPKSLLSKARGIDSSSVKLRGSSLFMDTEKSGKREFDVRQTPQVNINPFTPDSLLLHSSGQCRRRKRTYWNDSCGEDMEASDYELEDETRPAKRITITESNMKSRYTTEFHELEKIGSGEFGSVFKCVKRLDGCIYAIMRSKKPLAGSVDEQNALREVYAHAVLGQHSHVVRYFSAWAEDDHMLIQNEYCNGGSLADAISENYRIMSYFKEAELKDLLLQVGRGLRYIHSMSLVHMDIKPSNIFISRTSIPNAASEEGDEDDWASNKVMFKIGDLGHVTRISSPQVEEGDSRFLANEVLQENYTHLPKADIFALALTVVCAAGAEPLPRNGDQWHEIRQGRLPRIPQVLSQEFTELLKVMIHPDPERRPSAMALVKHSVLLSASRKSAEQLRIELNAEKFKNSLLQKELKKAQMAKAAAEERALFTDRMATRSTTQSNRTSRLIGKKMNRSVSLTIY
* hit, by the source's call; i = inactive; ? = inconclusive; nt = no result shown. Sampled rows, rich in hits. Any-hit rate of the full collection: about 2.1%.

SMILES	HIF activator	aSyn 5UTR inh	KLF5 inhibitor	Platelet DG rel	Wee1 degr inh
O=C(NCc1ccccc1)C(c1cccnc1)N(Cc1ccco1)C(=O)c1ccccn1 (centres undefined)	-1	-15	7	2	-5
O=c1cc(CNc2cc(C(F)(F)F)cc(C(F)(F)F)c2)nc2sccn12	0	65*	8	-9	3
COc1ccccc1N(CC(=O)NC1CCCCC1)S(=O)(=O)c1ccccc1	0	-1	-8	-1	nt
CC(=O)c1cccc(N(C(=O)c2ccccn2)C(C(=O)NC2CCCCC2)c2ccccc2)c1 (centres undefined)	39*	-9	2	-2	nt
CC(=O)Nc1ccc(NC(=O)CN(c2cccc([N+](=O)[O-])c2)S(C)(=O)=O)cc1	0	69*	-10	3	1
COc1ccc(N/C=C2\CCc3ccccc3C2=O)cc1	-7	94*	-30	47	0
CC(C)NC(=S)NNc1ncnc2sc3c(c12)CC(C)(C)OC3	0	31	nt	2	nt
Cc1nc(N2CCOCC2)c2cc(-c3ccccc3)sc2n1	0	-12	8	37	-2
COc1ccc(CC(=O)N/N=C(/C)CC(=O)N(C)c2ccccc2)cc1	0	-7	-30	-6	nt
Cc1ccc(S(=O)(=O)Nc2ccc(-c3cn4ccc(C)cc4n3)cc2)cc1	0	-17	0	-3	-1
O=C(NCc1cccs1)c1ccccc1	0	10	-34	7	-1
O=C(CCl)c1ccc2c(c1)CCN2C(=O)C1CC1	35*	-94	-16	2	0
Cc1ccccc1NC1=C/C(=N\S(=O)(=O)c2ccc(C(=O)O)cc2)c2ccccc2C1=O	-14	-69	-17	-2	nt
Cc1ccc(NC(=S)N2CCOCC2)cc1	0	-39	-28	-6	-2
COc1ccc(/C=N/NC(=O)CCc2n[nH]c(=O)[nH]c2=O)cc1OC	2	15	-18	-1	4
O=C(Nc1ccccc1O)c1ccc(NS(=O)(=O)c2cccc3cccnc23)cc1	127*	i	-39	10	-1
Cc1ccccc1Nc1c(-c2ccccn2)nc2ccccn12	13*	64*	0	3	1
O=C(Nc1ccc(S(=O)(=O)N2CCCCCC2)cc1)c1[nH]ncc1[N+](=O)[O-]	0	86*	-1	-3	nt
COc1ccc(C(=O)O)cc1S(=O)(=O)Nc1ccccc1Cc1ccccc1	1	1	4	6	nt
COc1ccc(NC(=O)CSc2nc3ncccc3[nH]2)cc1OC	1	-27	-5	2	11*
COc1ccc(NC(=O)C(=O)NCC(c2ccco2)N2CCc3ccccc32)cc1 (centres undefined)	2	85*	nt	nt	nt
COc1ccc(CCNS(=O)(=O)c2cnc(Cl)c(Br)c2)cc1OC	0	-21	-22	3	-2
Nc1nccc(-c2cc(-c3ccc(Cl)cc3Cl)no2)n1	1	-5	-154	22	10*
Cc1cccc(Oc2coc3cc(OC(=O)c4cccs4)ccc3c2=O)c1	-26	-44	-8	-6	11*
Cc1nonc1C(=O)N/N=C/c1ccc(O)c(O)c1	1	-4	-19	67*	-3
SMILES	HIF activator	aSyn 5UTR inh	KLF5 inhibitor	Platelet DG rel	Wee1 degr inh
COc1ccc(C(C)NCCC(c2ccc(OC(C)C)cc2)c2ccccc2OC)cc1 (centres undefined)	-3	93*	1	4	nt
CCOc1ccccc1-c1nc(CN2CCN(C(=O)c3ccco3)CC2)c(C)o1	0	21	-5	-9	nt
CCc1ccc(-c2cc3c(=O)n(CC(=O)NCCCN4CCN(C)CC4)ncn3n2)cc1	0	-14	-11	-4	nt
O=C(CN1CCCc2ccccc21)N/N=C/c1ccccc1	2	-28	-13	-3	-2
O=C1C([N+](=O)[O-])=C(O)c2cccc3cccc1c23	0	-5	12	0	nt
CCOC(=O)c1nc(NNC(=O)c2ccc([N+](=O)[O-])cc2)sc1C	-2	62*	53	4	nt
Cc1cc(-n2c(C)cc(C(=O)CCl)c2C)no1	6	119*	-15	4	-3
CCOC(=O)c1nc2sc3c(c2c(=O)[nH]1)CCCC3	0	2	-13	60*	-2
O=C(N/N=C/c1ccoc1)c1cccc([N+](=O)[O-])c1	nt	nt	-33	nt	nt
Cc1cc2[nH]c3c(c[n+](C)c4ccccc34)c2cc1C	-2	101*	58	8	6
COc1ccc(C2=COc3ccccc3C(=O)N2)cc1	1	-57	-28	0	-1
CCN(CC)CCOC(=O)c1ccc(NC(=O)CCCN2C(=O)S/C(=C/c3ccc(OC)cc3)C2=S)cc1	-2	97*	46	-8	nt
CC(OC(=O)CCc1nc2ccccc2c(=O)[nH]1)C(=O)c1ccc(Br)cc1 (centres undefined)	0	11	-14	7	1
CCOc1ccc(/C=C/C(=O)c2cc(Br)ccc(=O)c2O)cc1	nt	nt	-12	nt	3
Cc1cc(C)cc(OCCn2nnc3ccccc32)c1	-14	-126	-76	0	nt
COc1ccc(/C=C/C(=O)NCCSCc2ccco2)cc1OC	57*	-11	-22	-3	1
CCCCNC(=O)c1ccc(Cn2c(=S)[nH]c3c([nH]c4ccc(OC)cc43)c2=O)cc1	-5	105*	-15	12	2
COc1cccc(C(=O)CSc2nnc(CNS(=O)(=O)c3ccc(C)cc3)n2C)c1	0	-4	-17	-14	9.7*
O=C(N/N=C/c1ccc(F)cc1)c1cc[n+]([O-])cc1	0	2	-31	12	nt
CCOC(=O)C1=C2SCC(=O)N2C(N)=C(C#N)C1	-1	12	-13	-1	-1
Cc1ccc(/C=C/C(=O)O)cc1S(=O)(=O)N1CCCCC1	0	22	2	65*	2
CCCCOc1ccc(C(=O)N2CCNC(=O)C2)cc1	0	-6	1	0	nt
COc1cc(/C=C(\C#N)C(=O)NCc2ccccc2)ccc1OCc1ccc(C(=O)O)cc1	1	-29	-31	0	11*
COc1cccc(-c2nc(-c3ccc(C(=O)O)cc3)no2)c1	6	-96	nt	50*	nt
COc1cccc(/C=N/NC(=O)NC2CCCCC2)c1O	2	-97	-51	-6	10*
c1ccc(CNc2cncnc2)cc1	0	6	-38	1	nt
